In PubChem BioAssay (Tox21):
Where “and” joins values, the source holds several entries; their conditions need not be identical. Equal entries are not always repeated. Results filed as inconclusive are left out. Where a call stands in place of a potency, no number is given. Some compounds were tested as several samples or in several runs, with calls that do not always agree. Calls of active or inactive are those of the source. Unless noted, calls come from the whole dose curve; as a rule, active = well fitted curve in the direction sought with a large enough effect in the repeat runs; inconclusive = weak or mixed curves; inactive = no such curve, though single readings can be large; an effect the other way counts as inactive or inconclusive. Residues, ends and D or L forms follow the SMILES beside them.

Tests used:
[1] = qHTS assay to identify small molecule antagonists of the androgen receptor (AR) signaling pathway - cell viability counter screen (AID 743033; note: nearly all actives have a fitted effect of over 45% in size; note: potency is the fitted concentration of half-maximal effect)
[2] = qHTS assay to identify small molecule antagonists of the androgen receptor (AR) signaling pathway using the MDA cell line - cell viability counter screen (AID 743041; note: nearly all actives have a fitted effect of over 45% in size; note: potency is the fitted concentration of half-maximal effect)
Summary of the method: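 Using the breast carcinoma line MDA-kb2 AR-luc, test chemicals were co-incubated with R1881 for 16 h; CellTiter-Fluor reagent, added at 15.5 h, provided a fluorescence measure of live cells.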

[3] = system: thyroid hormone receptor (rat, GH3 cells); experiment: qHTS assay to identify small molecule agonists of the thyroid receptor (TR) signaling pathway (AID 743066; calls by dose curve)
[4] = target: Estrogen receptor (Homo sapiens) (UniProt P03372); experiment: qHTS assay to identify small molecule antagonists of the estrogen receptor alpha (ER-alpha) signaling pathway (AID 743069; active = well fitted curve in the direction sought with a large enough effect in the signal ratio in the repeat runs, not every such curve was filed as active; the % refers to the signal ratio)
Summary of the method: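 Fluorescence intensity from a beta-lactamase FRET substrate served as the read-out. Cells: HEK293 with stably integrated ER-alpha-UAS-bla reporter. Agonist 17beta-estradiol was co-added with compounds; incubation 18 hr at 37C, substrate 2 hr at room temperature.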

[5] = qHTS assay to identify small molecule antagonists of the estrogen receptor alpha (ER-alpha) signaling pathway - cell viability counter screen (AID 743074; calls by dose curve; note: nearly all actives have a fitted effect of over 45% in size; note: potency is the fitted concentration of half-maximal effect)
[6] = target: Estrogen receptor (Homo sapiens) (UniProt P03372); experiment: qHTS assay to identify small molecule agonists of the estrogen receptor alpha (ER-alpha) signaling pathway (AID 743075; calls by dose curve)
[7] = target: Estrogen receptor (Homo sapiens) (UniProt P03372); experiment: qHTS assay to identify small molecule agonists of the estrogen receptor alpha (ER-alpha) signaling pathway using the BG1 cell line (AID 743079); note: nearly all actives have a fitted effect of over 20% in size
[8] = qHTS assay to identify small molecule antagonists of the estrogen receptor alpha (ER-alpha) signaling pathway using the BG1 cell line (AID 743080; calls by dose curve;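 note: BG1 cells stimulated with 17beta-estradiol alongside compound; series mostly up to about 70 µM; nearly all actives have a fitted effect of over 25% in size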)
Summary of the method: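 Quantitative HTS on the Tox21 10K library: BG1 cells with endogenous ER-alpha and ERE-luciferase reporter, 17beta-estradiol stimulation, 21.5 h compound exposure, luminescence endpoint with parallel fluorescence cytotoxicity counter-read.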

Aromatase (Homo sapiens) = Aromatase (Homo sapiens) (UniProt P11511); experiment: qHTS assay to identify aromatase inhibitors (AID 743083); note: nearly all actives have a fitted effect of over 55% in size; note: potency is the fitted concentration of half-maximal effect
[9] = qHTS assay for identifying genotoxic compounds that show differential cytotoxicity against isogenic chicken DT40 cell lines with known DNA damage response pathways - wild type cell line (AID 743012); note: nearly all actives have a fitted effect of over 60% in size; note: potency is the fitted concentration of half-maximal effect
Summary of the method: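 Viability of DNA repair-proficient chicken DT40 cells was assessed by CellTiter-Glo luminescence following 40 h compound exposure at 37 C/5% CO2.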

[10] = qHTS assay to identify small molecule antagonists of the thyroid receptor (TR) signaling pathway - cell viability counter screen (AID 743064); note: nearly all actives have a fitted effect of over 50% in size; note: potency is the fitted concentration of half-maximal effect
Summary of the method: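 Rat GH3 pituitary tumor cells stably expressing two TR response elements driving luciferase were plated, rested 4 h, then dosed with library compounds and T3 (1 nM final). After 23.5 h at 37 °C, CellTiter-Fluor was added for 30 min and fluorescence recorded.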

[11] = qHTS assay to identify small molecule antagonists of the thyroid receptor (TR) signaling pathway (AID 743065); note: nearly all actives have a fitted effect of over 55% in size; note: potency is the fitted concentration of half-maximal effect
Summary of the method: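 Antagonism measured as loss of luciferase signal in GH3 cells stably carrying a TRE-luciferase reporter, co-treated with compound and T3 (1 nM final) for 23.5 h at 37 C. Viability was read in the same well by CellTiter-Fluor.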

[12] = qHTS assay to identify small molecule antagonists of the estrogen receptor alpha (ER-alpha) signaling pathway using the BG1 cell line - cell viability counter screen (AID 743081);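 note: compound given together with 17beta-estradiol as the ER stimulus; series mostly up to about 70 µM; nearly all actives have a fitted effect of over 45% in size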
[13] = qHTS assay for identifying genotoxic compounds that show differential cytotoxicity against isogenic chicken DT40 cell lines with known DNA damage response pathways - Rad54/Ku70 mutant cell line (AID 743015); note: nearly all actives have a fitted effect of over 60% in size; note: potency is the fitted concentration of half-maximal effect
[14] = target: Androgen receptor (Homo sapiens) (UniProt P10275); experiment: qHTS assay to identify small molecule agonists of the androgen receptor (AR) signaling pathway (AID 743036; active = well fitted activation curve with a large enough effect in the signal ratio in the repeat runs, with a control signal flat, not every such curve was filed as active; the % refers to the signal ratio)
Summary of the method: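 Quantitative HTS of the Tox21 10K library in HEK293 cells bearing a stably integrated UAS-controlled beta-lactamase reporter. Compound exposure lasted 16 h at 37C. Reporter activity was detected by FRET substrate fluorescence after 2 h at room temperature.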

[15] = target: Androgen receptor (Homo sapiens) (UniProt P10275); experiment: qHTS assay to identify small molecule agonists of the androgen receptor (AR) signaling pathway using the MDA cell line (AID 743040; note: nearly all actives have a fitted effect of over 20% in size)
Summary of the method: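 Stable MMTV-luciferase reporter in MDA-kb2 cells; note the promoter carries GR as well as AR response elements. 16 h compound treatment, 37C, 0% CO2; ONE-Glo luminescence endpoint.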

[16] = target: Androgen receptor (Homo sapiens) (UniProt P10275); experiment: qHTS assay to identify small molecule antagonists of the androgen receptor (AR) signaling pathway using the MDA cell line (AID 743042; note: nearly all actives have a fitted effect of over 55% in size; note: potency is the fitted concentration of half-maximal effect)
Summary of the method: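 Antagonist mode: compounds plus R1881 agonist added to MDA-kb2 AR-luc cells, incubated 16 h at 37C. Luciferase reporter luminescence quantified, with multiplexed CellTiter-Fluor readout for cell viability.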

[17] = qHTS assay for identifying genotoxic compounds that show differential cytotoxicity against isogenic chicken DT40 cell lines with known DNA damage response pathways - Rev3 mutant cell line (AID 743014); note: nearly all actives have a fitted effect of over 55% in size; note: potency is the fitted concentration of half-maximal effect

Aromatase (Homo sapiens), sequence (P11511 whole entry, looked up): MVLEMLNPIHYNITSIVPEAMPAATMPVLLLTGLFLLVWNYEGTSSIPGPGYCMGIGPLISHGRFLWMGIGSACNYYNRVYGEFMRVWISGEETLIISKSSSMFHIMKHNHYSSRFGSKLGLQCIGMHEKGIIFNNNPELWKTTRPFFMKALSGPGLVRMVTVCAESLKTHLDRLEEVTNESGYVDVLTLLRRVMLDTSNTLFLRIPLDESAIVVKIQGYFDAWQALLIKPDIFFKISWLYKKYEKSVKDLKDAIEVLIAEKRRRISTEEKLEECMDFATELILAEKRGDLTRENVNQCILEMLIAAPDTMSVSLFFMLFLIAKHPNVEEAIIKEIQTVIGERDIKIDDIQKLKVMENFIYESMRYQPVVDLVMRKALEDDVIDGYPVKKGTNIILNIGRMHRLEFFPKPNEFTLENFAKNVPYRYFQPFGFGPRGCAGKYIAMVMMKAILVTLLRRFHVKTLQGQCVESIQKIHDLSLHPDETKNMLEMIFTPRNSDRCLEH
Estrogen receptor (Homo sapiens), sequence (P03372 whole entry, looked up): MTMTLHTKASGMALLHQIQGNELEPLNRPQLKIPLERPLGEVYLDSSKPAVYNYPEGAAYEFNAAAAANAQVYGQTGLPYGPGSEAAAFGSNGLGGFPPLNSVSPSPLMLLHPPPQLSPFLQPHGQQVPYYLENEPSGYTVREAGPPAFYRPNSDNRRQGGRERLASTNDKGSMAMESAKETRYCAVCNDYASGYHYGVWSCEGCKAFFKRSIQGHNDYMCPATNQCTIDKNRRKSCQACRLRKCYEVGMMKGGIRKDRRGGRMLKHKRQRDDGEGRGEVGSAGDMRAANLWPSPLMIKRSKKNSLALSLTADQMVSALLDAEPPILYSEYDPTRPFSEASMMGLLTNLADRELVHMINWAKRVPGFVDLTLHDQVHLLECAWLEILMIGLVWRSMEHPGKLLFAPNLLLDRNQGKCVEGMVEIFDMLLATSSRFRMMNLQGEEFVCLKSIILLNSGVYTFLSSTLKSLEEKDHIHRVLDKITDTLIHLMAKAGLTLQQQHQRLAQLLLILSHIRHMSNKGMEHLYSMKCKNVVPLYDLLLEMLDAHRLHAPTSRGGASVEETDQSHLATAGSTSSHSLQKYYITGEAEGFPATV
Androgen receptor (Homo sapiens), sequence (P10275 whole entry, looked up): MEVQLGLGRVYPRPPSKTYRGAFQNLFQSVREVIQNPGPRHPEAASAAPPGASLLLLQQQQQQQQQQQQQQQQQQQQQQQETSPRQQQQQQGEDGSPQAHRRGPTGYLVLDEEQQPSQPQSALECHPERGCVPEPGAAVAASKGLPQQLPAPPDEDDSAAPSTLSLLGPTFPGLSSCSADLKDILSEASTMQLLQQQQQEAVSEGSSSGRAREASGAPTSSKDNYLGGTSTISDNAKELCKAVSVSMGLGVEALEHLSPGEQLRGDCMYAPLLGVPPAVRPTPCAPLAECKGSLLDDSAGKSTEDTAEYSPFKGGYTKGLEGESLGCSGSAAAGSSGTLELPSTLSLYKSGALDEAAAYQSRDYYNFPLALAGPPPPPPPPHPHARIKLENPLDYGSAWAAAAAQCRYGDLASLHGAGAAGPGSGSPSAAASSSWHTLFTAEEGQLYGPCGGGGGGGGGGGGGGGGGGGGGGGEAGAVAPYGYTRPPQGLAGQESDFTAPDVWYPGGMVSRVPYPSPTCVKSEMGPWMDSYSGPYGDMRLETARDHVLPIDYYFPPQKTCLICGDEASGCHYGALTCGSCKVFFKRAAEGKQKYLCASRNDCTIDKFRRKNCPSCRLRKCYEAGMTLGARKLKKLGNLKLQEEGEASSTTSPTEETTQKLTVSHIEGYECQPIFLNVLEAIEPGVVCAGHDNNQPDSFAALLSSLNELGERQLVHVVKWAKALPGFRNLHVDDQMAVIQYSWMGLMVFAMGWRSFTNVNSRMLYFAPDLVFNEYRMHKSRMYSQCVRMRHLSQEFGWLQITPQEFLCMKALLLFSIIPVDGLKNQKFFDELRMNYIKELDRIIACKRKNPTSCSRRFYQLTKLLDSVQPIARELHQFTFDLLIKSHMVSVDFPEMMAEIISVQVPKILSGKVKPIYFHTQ

Compound | Potency [1] | Potency [2] | Potency [3] | Potency [4] | Potency [5] | Potency [6] | Potency [7] | Potency [8] | Potency (Aromatase (Homo sapiens)) | Potency [9] | Potency [10] | Potency [11] | Potency [12] | Potency [13] | Potency [14] | Potency [15] | Potency [16] | Potency [17]
CN(C)CCC(O)(c1ccccc1)c1ccccc1Cl (centres undefined) | inactive | inactive | inactive | inactive | inactive | inactive | inactive | inactive | inactive |  |  |  |  |  |  |  |  | 
COc1cccc(-c2ccc(/C=C\CN3CCCCCC3)cc2Cl)c1 | 38.7 µM (active) |  |  | inactive | inactive | inactive |  |  | 60.9 µM (active) | 3.05 µM (active) | 21.6 µM (active) | 21.6 µM (active) | inactive |  |  |  |  | 
NC(=O)C1c2ccccc2CCc2ccccc21 | inactive | inactive | inactive | inactive | inactive | inactive | inactive | inactive | inactive |  |  |  | inactive | inactive | inactive | inactive | inactive | 
N#Cc1nc(Cl)c(Cl)c(Cl)c1Cl | 9.77 µM (active) | 30.6 µM (active) |  |  |  |  |  |  | 4.86 µM (active) |  | 2.43 µM (active) | 1.72 µM (active) | inactive | 1.54 µM (active) |  | inactive | 6.86 µM (active) | 1.72 µM (active)
Clc1nc(C(Cl)(Cl)Cl)c(Cl)c(Cl)c1Cl |  |  | inactive |  | inactive | inactive |  |  |  |  | 21.7 µM (active) | 17.2 µM (active) | inactive | 27.3 µM (active) |  |  |  | 
O=C(O)c1ccc(NC2OC[C@@H](O)[C@H](O)[C@H]2O)cc1 (some centres undefined) | inactive | inactive | inactive | inactive | inactive | inactive | inactive | inactive | inactive | inactive | inactive | inactive | inactive | inactive |  |  |  | 
CCCCCCCC1CCC(=O)O1 (centres undefined) |  |  | inactive |  |  |  |  |  |  |  |  | inactive |  |  |  |  |  | 
S=C1NC=NC2N=CNC12 (centres undefined) |  | inactive | inactive |  | 11 µM (active) |  |  |  | inactive | 54.5 µM (active) | inactive |  | inactive |  |  |  |  | 
CC(C)[C@H](NC(=O)[C@H](CC(=O)O)NC(=O)[C@H](CCCCN)NC(=O)[C@@H](N)CCCN=C(N)N)C(=O)N[C@@H](Cc1ccc(O)cc1)C(=O)O (H-RKDVY-OH) | inactive | inactive | inactive | inactive | inactive | inactive | inactive | inactive | inactive | inactive | inactive | inactive | inactive |  |  |  |  | 
CN(C)CCOc1ccc(/C(=C(/CCCl)c2ccccc2)c2ccccc2)cc1 | 16.3 µM (active) | inactive | inactive |  |  |  |  |  | 21.1 µM (active) and 6.42 µM (active) |  | 10.6 µM (active) and 10.2 µM (active) | 11.9 µM (active) and 8.09 µM (active) | inactive |  |  |  | inactive and 57.2 µM (active) | 2.66 µM (active) and 1.44 µM (active)
COc1ccc2ccccc2c1 |  |  | inactive |  |  |  |  |  | inactive |  |  | inactive |  |  |  |  |  | 
CSCCC(N)C(=O)O (centres undefined) |  | inactive | inactive | inactive | inactive | inactive | inactive | inactive | inactive | inactive | inactive |  | inactive | inactive |  |  |  | 
CCCCCCCCCCCCCC(=O)OCC(COP(=O)([O-])OCC[N+](C)(C)C)OC(=O)CCCCCCCCCCCCC (centres undefined) | inactive | inactive | inactive | inactive | inactive | inactive | inactive | inactive | inactive |  | inactive | inactive |  | inactive |  |  |  | inactive
O=C(Cn1cnnn1)N[C@@H]1C(=O)N2C(C(=O)O)=C(CSc3nncs3)CS[C@H]12 | inactive | inactive | inactive | inactive | inactive | inactive | inactive |  | inactive |  | inactive |  | inactive | inactive |  |  |  | inactive
